Records with an inconclusive call do not appear. Entries that show only a call come without a potency. Active and inactive are the calls of the source. Calls follow the shape of the dose curve; as a rule, active = well fitted cell-killing curve with a large enough effect; inconclusive = small, poorly fitted or top-dose-only effect, or effect the other way; inactive = flat fitted curve, though single readings scatter.
Potency is read from the fitted curve at half-maximal effect.

A short description of the test: MultiTox-Fluor Cytotoxicity Assay - LYMP1-002 - Live Cells (AID 955). As to conditions: LYMP1-002 lymphoblastoid live-cell protease fluorescence viability; series mostly up to 46.1 µM. From the text: NIH Chemical Genomics Center [NCGC]
NIH Molecular Libraries Screening Centers Network [MLSCN]
National Institutes of Environmental Health Sciences [NIEHS]
National Toxicology Program [NTP]
We have developed a 1536-well cell-based assay for quantitative high throughput screening (qHTS) against a number of cell lines to determine in vitro cytotoxicity of small molecules. This particular assay uses a human lymphoblastoid cell line (LYMP1-002) purchased from Coriell Institute.
NCGC Assay Protocol Summary:
The MultiTox-Fluor Cytotoxicity Assay (Promega) is a homogeneous method to simultaneously measure the relative number of live and dead cells in culture by detecting changes in cell membrane integrity. There are two fluorogenic peptide substrates in the assay reagent. Viable cells are determined when the cell-permeant substrate (GF-AFC) enters the cell and is cleaved by protease from live cells resulting in liberated fluorophore. This live-cell protease activity restricted to viable cells is proportional to cell number. The dead cells are determined by using fluorogenic cell-impermeant peptide substrate (bis-AAF-R110) which cleaved by dead cell proteases leaking from damaged cell membrane.
Using the MultiTox-Fluor Cytotoxicity Assay, the relative number of live cells was measured in the lymphoblastoid cell line with complete culture medium following compound treatment for 16 hours. The assay was performed in opaque black Kalypsys 1536-well plates. In the screen, tetraoctylammonium bromide was used as positive control. Library compounds were measured for their ability to cause acute toxicity in the cell line, as reflected by a decrease in live cell protease activity, in a concentration-dependent manner. […] AC50 values were determined from concentration-response data modeled with the standard Hill equation.
qHTS protocol for MultiTox-Fluor Cytotoxicity assay
[Step] [Parameter] [Value] [Description]
1. Reagent; 5 uL; 2500 lymphoblastoid cells/well
2. Time; 5 hr; 37 C incubation
4. Controls; 23 nL; Tetraoctylammonium bromide 6.4pM to 92 uM
5. Time; 16 hr; 37 C incubation
6. Reagent; 5 uL; MuliTox-Fluor Assay reagent
7. Time; 60 min; Room Temperature
8. Detection; live-cell fluorescence (Ex/Em=405/510); EnVision plate reader
Keywords: cell viability, cytotoxicity, lymphoblastoid cell line, fluorescence, NTPHTS, NTPHTS_NCGC, NIEHS, EPA, DSSTox, MLSMR, MLSCN, NIH Roadmap, qHTS, NCGC
Take `CCOP(=S)(OCC)Oc1cc(C)nc(C(C)C)n1`: the Potency entry was “inactive”. The entry for `Oc1ccc(Cl)cc1Cc1ccccc1` is “inactive”; for `CC(=O)Oc1ccccc1C(=O)Nc1ncc([N+](=O)[O-])s1` it is 25.1 µM (active); for `NCC(O)c1ccc(O)cc1` (configuration not stated) it is “inactive”. The entry for `Clc1ccc(COC(Cn2ccnc2)c2ccc(Cl)cc2Cl)cc1` (configuration not stated) is “inactive”; for `Oc1ccccc1-c1ccccc1` it is “inactive”; for `CCCC(C)(COC(N)=O)COC(=O)NC(C)C` (configuration not stated) it is “inactive”. The entry for `CNCC(O)c1ccc(O)cc1` (configuration not stated) is “inactive”. For the compound `OCCOc1ccccc1`, the Potency entry was “inactive”. The entry for `N[C@@H](Cc1ccc(N(CCCl)CCCl)cc1)C(=O)O` is “inactive”; for `Oc1cccc2cccnc12` it is “inactive”; for `c1ccc2c(c1)Nc1ccccc1S2` it is “inactive”.

Source of the values: PubChem BioAssay (NCATS).
